Assay outcomes from PubChem.
Shown are actives, neighbours in structure and some others; about 4.1% of the full set was active somewhere.
hcDAF12 agonist – activates DAF-12 receptor from parasite H. contortus; HEK293 hcDAF-12 lit1-tk-luc reporter, luminescence; 0% DMSO, 100% Δ7-dafachronic acid; activation, % at 6.8 µM; actives 1.4% (n = 370,000);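 active means activation above the mean of all tested compounds plus 3 SD, cut at about 5.5% in these data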
ssDAF12 agonist – activates DAF-12 receptor from parasite S. stercoralis | HEK293 ssDAF-12/GRIP1 lit1-tk-luc reporter, luminescence; % of 3 µM dafachronic acid response | activation, % at 6.8 µM | actives 1% (n = 370,000);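 active means activation above the mean over all tested compounds plus 3 SD, cut at about 0.9% in these data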
DAX1 inh-1 – inhibitors of DAX1 repression of SF-1 activated StAR promoter; HEK293T StAR-luciferase reporter, SF-1/DAX-1 repression relief; inhibition, % at 6.8 µM; actives 1.1% (n = 370,000); AID 652010;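 active means inhibition above the mean over all tested compounds plus 3 SD, cut at about 3.6% in these data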;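 further: higher inhibition means more luminescence from relief of DAX-1 repression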
hgDAF12 agonist – hgDAF-12 agonism, primary luciferase screen; HEK293 GAL4-hgDAF12 UAS-luciferase reporter, agonist luminescence; normalized to butyrate control; activation, % at 6.8 µM; actives 1.8% (n = 370,000); AID 687014;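 active means activation above a cutoff set at the mean of all screened compounds plus 3 SD, cut at about 10% in these data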
DAX1 inh-2 – NR0B1 (DAX1) inhibition. actives 0.99% (n = 340,000). inhibition, % at 6.75 µM. HEK293 Gal4-DAX1 luciferase reporter, luminescence. AID 504766. P51843;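 active means inhibition above the mean over all tested compounds plus 3 SD, cut at about 4.2% in these data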;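 further: inhibition shows as a rise in luminescence from relieved DAX1 repression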
Target sequence (P51843 207-470 limits assumed): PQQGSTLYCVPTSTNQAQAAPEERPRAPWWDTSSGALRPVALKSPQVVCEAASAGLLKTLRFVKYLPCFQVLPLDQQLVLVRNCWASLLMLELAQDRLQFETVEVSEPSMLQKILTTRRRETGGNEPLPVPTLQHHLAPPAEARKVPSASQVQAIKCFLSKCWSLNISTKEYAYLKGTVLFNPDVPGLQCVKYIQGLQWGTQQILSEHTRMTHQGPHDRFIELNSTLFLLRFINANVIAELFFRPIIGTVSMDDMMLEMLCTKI
Hits are given with their value; . = inactive; / = not tested or not shown.

SMILES | hcDAF12 agonist | ssDAF12 agonist | DAX1 inh-1 | hgDAF12 agonist | DAX1 inh-2
CNc1cccc(-c2ccccc2C(C)=O)n1 | . | . | . | . | /
Cc1ccc(-c2nnc(SCC(=O)Nc3ccc(F)cc3F)n2Cc2ccco2)cc1 | . | . | . | . | /
O=C(Nc1ccc2ccccc2c1)c1cccc([N+](=O)[O-])c1 | . | . | . | 11.6 | .
COc1ccc2nc(NC(=O)CSCC(=O)Nc3cc(C)on3)sc2c1 | . | . | 4.2 | . | .
CCOC(=O)N1CCN(C(=O)C[C@H]2C[C@@]3(C(=O)OC)C(=C[C@H](C4CCCC4)O[C@@H]3C)N(Cc3ccco3)C2=O)CC1 | . | . | . | . | /
CCN(CC)S(=O)(=O)c1cccc(C(=O)NCC2(N3CCOCC3)CCCCC2)c1 | . | . | . | . | .
COc1ccc(C(=O)O/N=C(\N)c2cccc(C)c2)cc1OC | . | . | . | . | .
O=C(Nc1nc2ccccc2[nH]1)C12CC3CC(CC(C3)C1)C2 | 5.8 | . | . | . | .
C/C(=N\Nc1ccc(Cl)c(C(=O)O)c1)c1ccc[nH]1 | 6.4 | . | . | . | .
Cn1c2[n+](c3ccc(Cl)cc3c1=O)Cc1ccccc1-2 | . | . | . | . | 5.7
COc1ccc(-c2cc3ccccc3[nH]2)cc1 | 5.6 | . | . | . | .
O=C(Cc1ccccc1)Nc1ccc(CN2CCOCC2)cc1 | . | . | . | . | .
Cc1cccc(C(=O)O/N=C(\N)c2ccc(Cl)cc2)c1 | 5.6 | 1.0 | . | . | .
C/C(=N\NC=O)c1ccncc1 | . | . | . | . | 5.0
CC(=O)N1CSCC1C(=O)NNS(=O)(=O)c1cccc(C(F)(F)F)c1 (stereo not given) | . | . | . | . | 6.3
Cc1ccc(NC(=O)CSc2nccn2C)cc1F | . | . | 4.4 | . | .
Fc1ccc(-c2csc(-c3cccnc3)n2)cc1F | . | . | . | . | .
O=C1CCCC2=C1C(c1ccc(OS(=O)(=O)c3ccc(Cl)cc3)cc1)C1=C(CCCC1=O)O2 | . | . | . | . | 7.2
CC(C)CC(=O)Nc1ccc(S(=O)(=O)Nc2nccs2)cc1 | . | . | . | . | .
Cc1ccc(NC(=O)C2COc3ccccc3O2)cc1C (stereo not given) | / | / | / | / | 4.9
COc1cccc(-c2ccc(C#N)c(SCC(=O)NCCc3ccccc3)n2)c1 | . | 1.0 | . | . | .
CSc1ncc(C(=O)Nc2ccccc2C)c(C)n1 | . | . | . | . | .
CCOC(=O)[C@]12CCCC3=C1N(CCC3)C(=O)[C@@H](CC(=O)NCCCCc1ccccc1)C2 | . | . | . | . | /
O=Cc1ccc2noc(-c3ccc(Cl)cc3)c2c1 | 6.5 | . | . | . | .
CCN(CC)C(=O)CC[C@@H]1CC[C@]2(CCCN(Cc3ccc(Cl)cc3)C2)O1 | . | . | . | . | /
SMILES | hcDAF12 agonist | ssDAF12 agonist | DAX1 inh-1 | hgDAF12 agonist | DAX1 inh-2
Cc1cccc(NC(=S)N(CCN(C)C)Cc2cc3cccc(C)c3[nH]c2=O)c1 | . | . | . | . | .
COc1ccc(S(=O)(=O)NC(C)C(=O)NCc2cccnc2)cc1OC (stereo not given) | . | . | . | . | 4.5
O=C(NC1CCCC1)c1cc2c(ccc3ccccc32)o1 | . | . | . | 11 | .
O=C1NC(=O)c2cc(NC(=O)C3CCCO3)ccc21 (stereo not given) | . | . | . | . | .
O=C(c1ccco1)N1CCCC(Nc2ccc3c(c2)OCCO3)C1 (stereo not given) | 6.3 | . | . | . | .
Cc1nc2ccc(NC(=O)Cc3ccsc3)cc2s1 | 5.8 | 1.3 | . | . | .
CCc1ccccc1OCC(=O)OCC(=O)Nc1cc(C)on1 | . | . | 3.8 | . | .
COc1ccc(C(=O)Nc2cccc(C)c2)cc1 | . | . | 4.0 | 11.5 | .
COC(=O)[C@]1(CNC(=O)C(F)(F)F)CC(=O)N(C)[C@@H]1c1ccccc1 | . | . | . | . | /
C/C(=N\N1C(=O)c2ccccc2NC1c1ccccc1)c1ccccc1O (stereo not given) | . | . | 3.8 | . | .
CCN(CC)C(=O)CC[C@@H]1CC[C@]2(CCCN(Cc3ccc(Br)cc3)C2)O1 | . | . | . | . | /
CC(C)(C)c1cc(NCCCn2ccnc2)n2ncc(-c3ccc(Cl)cc3)c2n1 | . | . | . | 10 | .
